According to the supplement of paper PMC8866396:
± gives the standard deviation of the averaged measurements.

system: IL-6-GFP PC-9GR; test: cell viability (CCK-8 OD) relative to DMSO control (fraction of control); higher = more viable cells; details: compound concentration: 10 uM; treatment time: 48 h
Outline: (§1)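 PC-9 and PC-9GR lung cancer cells carrying a lentiviral construct that overexpresses IL-6-GFP were seeded in 96-well plates at 3000 cells/well. Every compound in a purchased 510-compound library was applied at a final 10 μM for 48 h, and a parallel set of plates was kept for GFP imaging. Cell viability was read by CCK-8 absorbance, taking each well's optical density as a ratio to the vehicle control well. Two independent replicates were run.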

Structure (SMILES) | cell viability
NC(=O)c1cccc2cn(-c3ccc(C4CCCNC4)cc3)nc12 (configuration not stated) [Niraparib (MK-4827)] | 0.841 ± 0.011
CC(=O)Nc1ccccc1 [Acetanilide] | 1.31 ± 0.19
CNC(=O)C(NC(=O)C(CC(C)C)C(O)C(=O)NO)C(C)(C)C (configuration not stated) [Marimastat (BB-2516)] | 0.915 ± 0.038
COC1=C(OC)C(=O)C(CCCCCCCCCCO)=C(C)C1=O [Idebenone] | 1.12 ± 0.088
CNC(=O)c1ccccc1Sc1ccc2c(/C=C/c3ccccn3)n[nH]c2c1 [Axitinib] | 0.712 ± 0.0072
Cc1nc2ccc(CN(C)c3ccc(C(=O)NC(CCC(=O)O)C(=O)O)s3)cc2c(=O)[nH]1 (configuration not stated) [Raltitrexed] | 0.5349 ± 0.0032
Cc1ccc(Nc2nccc(N(C)c3ccc4c(C)n(C)nc4c3)n2)cc1S(N)(=O)=O [Pazopanib] | 0.795 ± 0.041
NC(=O)Cc1cccc(C(=O)c2ccccc2)c1N [Nepafenac] | 1.07 ± 0.029
CC(=O)OC1(C(C)=O)CCC2C3CC(C)C4=CC(=O)C=CC4(C)C3(F)C(O)CC21C (configuration not stated) [Fluorometholone Acetate] | 0.701 ± 0.05
Nc1nc(=S)c2[nH]cnc2[nH]1 [Thioguanine] | 1.37 ± 0.42
CN1C2=CC(=O)/C(=N\NC(N)=O)C=C2CC1S(=O)(=O)[O-].[Na+] (configuration not stated) [Carbazochrome sodium sulfonate (AC-17)] | 1.16 ± 0.028
Cc1cccn2c(=O)c(-c3nnn[n-]3)cnc12.[K+] [Pemirolast potassium] | 1.24 ± 0.25
Cc1ccc(-c2cc(C(F)(F)F)nn2-c2ccc(S(N)(=O)=O)cc2)cc1 [Celecoxib] | 1.13 ± 0.057
CC1(C)C2CCC1(C)C(O)C2 (configuration not stated) [Borneol] | 1.27 ± 0.36
CN1CCN(C(c2ccccc2)c2ccccc2)CC1.Cl.Cl [Cyclizine 2HCl] | 1.06 ± 0.31
Cc1coc2c1C(=O)C(=O)c1c-2ccc2c(C)cccc12 [Tanshinone I] | 1.32 ± 0.097
Cc1cc(Nc2ncc(Cl)c(Nc3ccccc3S(=O)(=O)C(C)C)n2)c(OC(C)C)cc1C1CCNCC1 [Ceritinib (LDK378)] | 0.091 ± 0.015

Structure (SMILES) | cell viability
CN(C)CCN1C(=O)c2cccc3cc(N)cc(c23)C1=O [Amonafide] | 0.534 ± 0.025
CC(=O)OC(C)C(C)C(=O)OCC12C3CC4(C)C(=CCC5C6(C)CCC(OC7OC(C(=O)[O][Na])C(OC8OC(CO)C(O)C(O)C8O)C(O)C7OC7OCC(O)C(O)C7O)C(C)(CO)C6CCC54C)C1CC(C)(C)C(O3)C2O (configuration not stated) [Sodium Aescinate] | 0.632 ± 0.25
Cl.O=C1NCC2(CCN(CCc3ccccc3)CC2)O1 [Fenspiride HCl] | 1.02 ± 0.044
CCOC(=O)c1ccc(OC(=O)CCCCCNC(=N)N)cc1.CS(=O)(=O)O [Gabexate Mesylate] | 1.14 ± 0.069
CC12CCC3c4ccc(O)cc4CC(CCCCCCCCCS(=O)CCCC(F)(F)C(F)(F)F)C3C1CCC2O (configuration not stated) [Fulvestrant] | 1.14 ± 0.072
Cc1ccc(C(=O)c2ccc(CC(=O)O)n2C)cc1 [Tolmetin] | 1.11 ± 0.13
CN1CCN(c2ccc(C(=O)Nc3n[nH]c4ccc(Cc5cc(F)cc(F)c5)cc34)c(NC3CCOCC3)c2)CC1 [Entrectinib (RXDX-101)] | 0.164 ± 0.14
COc1cc(CNC(=O)CCCC/C=C\C(C)C)ccc1O [Zucapsaicin] | 0.332 ± 0.62
CC(=O)Nc1ccc(CC(=O)O)cc1 [Actarit] | 1.61 ± 0.35
Cc1cc2c(C(N)=O)cccc2n1-c1nc2c(c(NCc3ccccc3)n1)COCC2 | 0.204 ± 0.1
Cc1c(-c2ccc(O)cc2)n(Cc2ccc(OCCN3CCCCCC3)cc2)c2ccc(O)cc12.Cl [Bazedoxifene HCl] | 0.539 ± 0.098
CCc1ccc(Cc2ccc3c(c2)C2(OC3)OC(CO)C(O)C(O)C2O)cc1.O (configuration not stated) [Tofogliflozin(CSG 452)] | 0.92 ± 0.21
CC(Nc1ncnc2[nH]cnc12)c1cc2cccc(Cl)c2c(=O)n1-c1ccccc1 (configuration not stated) [Duvelisib (IPI-145, INK1197)] | 1.42 ± 0.39
CC(C(=O)O)c1ccc(C(=O)c2ccccc2)s1 (configuration not stated) [Tiaprofenic acid] | 0.905 ± 0.037
O=c1ccc2ccc(O)c(O)c2o1 [Daphnetin] | 1.303 ± 0.0056
CC(C)Cc1ccc(C(C)C(=O)OCc2ccccn2)cc1 (configuration not stated) [Ibuprofen piconol] | 1.43 ± 0.54

system: IL-6-GFP PC-9; test: as above; details: compound concentration: 10 uM; treatment time: 48 h
Outline: as §1

Structure (SMILES) | cell viability
COC(c1ccccc1)(c1ccccc1)C(Oc1nc(C)cc(C)n1)C(=O)O (configuration not stated) [Ambrisentan] | 1.25 ± 0.37
O=C(OCC1OC(OC(=O)c2cc(O)c(O)c(OC(=O)c3cc(O)c(O)c(O)c3)c2)C(OC(=O)c2cc(O)c(O)c(OC(=O)c3cc(O)c(O)c(O)c3)c2)C(OC(=O)c2cc(O)c(O)c(OC(=O)c3cc(O)c(O)c(O)c3)c2)C1OC(=O)c1cc(O)c(O)c(OC(=O)c2cc(O)c(O)c(O)c2)c1)c1cc(O)c(O)c(OC(=O)c2cc(O)c(O)c(O)c2)c1 (configuration not stated) [Tannic acid] | 1.2 ± 0.23
CC(C(=O)O)c1ccc2c(c1)CC(=O)c1ccccc1S2 (configuration not stated) [Zaltoprofen] | 0.542 ± 0.067
CS(=O)(=O)CCNCc1ccc(-c2ccc3ncnc(Nc4ccc(OCc5cccc(F)c5)c(Cl)c4)c3c2)o1.Cc1ccc(S(=O)(=O)O)cc1.Cc1ccc(S(=O)(=O)O)cc1 | 0.708 ± 0.033
C=CC(=O)Nc1cc(Nc2nccc(-c3cn(C)c4ccccc34)n2)c(OC)cc1N(C)CCN(C)C.CS(=O)(=O)O [Osimertinib mesylate] | 0.298 ± 0.12
Nc1nnc(-c2cccc(Cl)c2Cl)c(N)n1 [Lamotrigine] | 1.05 ± 0.16
CCC1(O)CC2CN(CCc3c([nH]c4ccccc34)C(C(=O)OC)(c3cc4c(cc3OC)N(C)C3C(O)(C(=O)OC)C(OC(C)=O)C5(CC)C=CCN6CCC43C65)C2)C1.O=S(=O)(O)O (configuration not stated) [Vinblastine sulfate] | 0.655 ± 0.084
NC(=O)c1cccc2cn(-c3ccc(C4CCCNC4)cc3)nc12 (configuration not stated) [Niraparib (MK-4827)] | 0.918 ± 0.045
CC(=O)Nc1ccccc1 [Acetanilide] | 1.24 ± 0.12
CNC(=O)C(NC(=O)C(CC(C)C)C(O)C(=O)NO)C(C)(C)C (configuration not stated) [Marimastat (BB-2516)] | 1.14 ± 0.19
COC1=C(OC)C(=O)C(CCCCCCCCCCO)=C(C)C1=O [Idebenone] | 0.816 ± 0.0099
CNC(=O)c1ccccc1Sc1ccc2c(/C=C/c3ccccn3)n[nH]c2c1 [Axitinib] | 0.532 ± 0.05
Cc1nc2ccc(CN(C)c3ccc(C(=O)NC(CCC(=O)O)C(=O)O)s3)cc2c(=O)[nH]1 (configuration not stated) [Raltitrexed] | 0.506 ± 0.17
Cc1ccc(Nc2nccc(N(C)c3ccc4c(C)n(C)nc4c3)n2)cc1S(N)(=O)=O [Pazopanib] | 0.725 ± 0.062
NC(=O)Cc1cccc(C(=O)c2ccccc2)c1N [Nepafenac] | 0.958 ± 0.1
CC(=O)OC1(C(C)=O)CCC2C3CC(C)C4=CC(=O)C=CC4(C)C3(F)C(O)CC21C (configuration not stated) [Fluorometholone Acetate] | 0.947 ± 0.087
Nc1nc(=S)c2[nH]cnc2[nH]1 [Thioguanine] | 1.2 ± 0.061

Structure (SMILES) | cell viability
CN1C2=CC(=O)/C(=N\NC(N)=O)C=C2CC1S(=O)(=O)[O-].[Na+] (configuration not stated) [Carbazochrome sodium sulfonate (AC-17)] | 1.04 ± 0.16
Cc1cccn2c(=O)c(-c3nnn[n-]3)cnc12.[K+] [Pemirolast potassium] | 1.23 ± 0.31
Cc1ccc(-c2cc(C(F)(F)F)nn2-c2ccc(S(N)(=O)=O)cc2)cc1 [Celecoxib] | 1.09 ± 0.051
CC1(C)C2CCC1(C)C(O)C2 (configuration not stated) [Borneol] | 0.778 ± 0.016
CN1CCN(C(c2ccccc2)c2ccccc2)CC1.Cl.Cl [Cyclizine 2HCl] | 0.972 ± 0.038
Cc1coc2c1C(=O)C(=O)c1c-2ccc2c(C)cccc12 [Tanshinone I] | 1.51 ± 0.29
Cc1cc(Nc2ncc(Cl)c(Nc3ccccc3S(=O)(=O)C(C)C)n2)c(OC(C)C)cc1C1CCNCC1 [Ceritinib (LDK378)] | 0.0667 ± 0.041
CN(C)CCN1C(=O)c2cccc3cc(N)cc(c23)C1=O [Amonafide] | 0.425 ± 0.076
CC(=O)OC(C)C(C)C(=O)OCC12C3CC4(C)C(=CCC5C6(C)CCC(OC7OC(C(=O)[O][Na])C(OC8OC(CO)C(O)C(O)C8O)C(O)C7OC7OCC(O)C(O)C7O)C(C)(CO)C6CCC54C)C1CC(C)(C)C(O3)C2O (configuration not stated) [Sodium Aescinate] | 1 ± 0.18
Cl.O=C1NCC2(CCN(CCc3ccccc3)CC2)O1 [Fenspiride HCl] | 1.24 ± 0.015
CCOC(=O)c1ccc(OC(=O)CCCCCNC(=N)N)cc1.CS(=O)(=O)O [Gabexate Mesylate] | 0.801 ± 0.071
CC12CCC3c4ccc(O)cc4CC(CCCCCCCCCS(=O)CCCC(F)(F)C(F)(F)F)C3C1CCC2O (configuration not stated) [Fulvestrant] | 1.024 ± 0.0045
Cc1ccc(C(=O)c2ccc(CC(=O)O)n2C)cc1 [Tolmetin] | 1.29 ± 0.02
CN1CCN(c2ccc(C(=O)Nc3n[nH]c4ccc(Cc5cc(F)cc(F)c5)cc34)c(NC3CCOCC3)c2)CC1 [Entrectinib (RXDX-101)] | 0.515 ± 0.14
COc1cc(CNC(=O)CCCC/C=C\C(C)C)ccc1O [Zucapsaicin] | 1.22 ± 0.092
CC(=O)Nc1ccc(CC(=O)O)cc1 [Actarit] | 1.15 ± 0.07
Cc1cc2c(C(N)=O)cccc2n1-c1nc2c(c(NCc3ccccc3)n1)COCC2 | 0.261 ± 0.0057
